Values without a mark were called inactive. Results filed as inconclusive are left out. Calls of active or inactive are those of the source. Unless noted, calls come from the whole dose curve; as a rule, active = well fitted curve in the direction sought with a large enough effect; inconclusive = small, poorly fitted or top-dose-only effect, or another doubt; inactive = no such curve, though single readings can be large; an effect the other way counts as inactive or inconclusive.

The nature of experiment [1]: AP1 Signaling Pathway (AID 357; active = well fitted curve in either direction with a large enough effect, not every such curve was filed as active; note: % is set by controls: 0 for no effect and ±100 for the full control effect). The conditions noted are these: ME-180 AP-1-bla reporter, EGF-induced, beta-lactamase ratio, 5 h; at 7.69 µM (top of the series) unless noted. A digest of the protocol: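 AP-1-bla ME-180 cells with beta-lactamase reporter under AP-1 response element, stimulated with EC50 EGF; compounds titrated, 5 hours at 37 degrees Celsius. CCF4 read at 460/530 nm ratio; positive and negative modulators judged by AC50.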

Experiment [2] has as its target Cytochrome P450 1A2 (Homo sapiens) (UniProt P05177). Put plainly: p450-cyp1a2 (AID 410; calls by dose curve; note: potency is the fitted concentration of half-maximal effect). Put shortly:
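20nM CYP1A2 with 100uM Luciferin-ME (at Km) in 100mM KPO4; compound preincubated 10 min, NADPH regeneration added, 60 min at room temperature. Luciferin quantified by luminescence after detection reagent; normalized to 57 uM furafylline.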

A short description of experiment [3]: NFAT Signaling Pathway (AID 444; active = well fitted curve in either direction with a large enough effect, not every such curve was filed as active;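 note: carbachol stimulus at about its EC50 of 1 µM final; % is set by controls: 0 for no effect and ±100 for the full control effect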). The note with it: Jurkat NFAT-bla M1, carbachol, beta-lactamase ratio, 5 h; at 7.69 µM (top of the series) unless noted. A digest of the protocol: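 Read-out: CCF4 FRET ratio (460 nm/530 nm) after 1 h RT dye loading, used for %activity and AC50 from titration series. Cells: Jurkat NFAT-β-lactamase/M1 line, treated with compound plus 1 uM carbachol for 5 h, 37 °C.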

A short description of experiment [4]: Stat Signaling Pathway (AID 446; active = well fitted curve in either direction with a large enough effect, not every such curve was filed as active;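 note: ME-180 cervical cancer cells given 40 pM IL-6 alongside compound; SIE-controlled beta-lactamase reporter measured as 460/530 nm FRET emission ratio; % is set by controls: 0 for no effect and ±100 for the full control effect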). The note with it: ME-180 SIE beta-lactamase reporter, IL-6 stimulated, 5 h; at 7.69 µM (top of the series) unless noted. A digest of the protocol: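 Reporter line: ME-180 cervical carcinoma, SIE-beta-lactamase. Treatment: compound with 40 pM IL-6, 5 hrs, 37 C, in low-serum OPTI-MEM with 10 mM HEPES pH 7.3. Detection: 460/530 nm fluorescence.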

For experiment [5], the target named is Glucocorticoid receptor (Homo sapiens) (UniProt P04150). As to the kind of experiment: GR-GFP Redistribution (AID 450;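 active = compounds whose dose series gives a full or clear partial fitted curve of increased nuclear translocation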; note: potency is the fitted concentration of half-maximal effect). The note with it: U2OS GR-GFP nuclear translocation, laser cytometry, 2 h.
Sequence of Glucocorticoid receptor (Homo sapiens) (P04150 whole entry, looked up, the tested form may be a part): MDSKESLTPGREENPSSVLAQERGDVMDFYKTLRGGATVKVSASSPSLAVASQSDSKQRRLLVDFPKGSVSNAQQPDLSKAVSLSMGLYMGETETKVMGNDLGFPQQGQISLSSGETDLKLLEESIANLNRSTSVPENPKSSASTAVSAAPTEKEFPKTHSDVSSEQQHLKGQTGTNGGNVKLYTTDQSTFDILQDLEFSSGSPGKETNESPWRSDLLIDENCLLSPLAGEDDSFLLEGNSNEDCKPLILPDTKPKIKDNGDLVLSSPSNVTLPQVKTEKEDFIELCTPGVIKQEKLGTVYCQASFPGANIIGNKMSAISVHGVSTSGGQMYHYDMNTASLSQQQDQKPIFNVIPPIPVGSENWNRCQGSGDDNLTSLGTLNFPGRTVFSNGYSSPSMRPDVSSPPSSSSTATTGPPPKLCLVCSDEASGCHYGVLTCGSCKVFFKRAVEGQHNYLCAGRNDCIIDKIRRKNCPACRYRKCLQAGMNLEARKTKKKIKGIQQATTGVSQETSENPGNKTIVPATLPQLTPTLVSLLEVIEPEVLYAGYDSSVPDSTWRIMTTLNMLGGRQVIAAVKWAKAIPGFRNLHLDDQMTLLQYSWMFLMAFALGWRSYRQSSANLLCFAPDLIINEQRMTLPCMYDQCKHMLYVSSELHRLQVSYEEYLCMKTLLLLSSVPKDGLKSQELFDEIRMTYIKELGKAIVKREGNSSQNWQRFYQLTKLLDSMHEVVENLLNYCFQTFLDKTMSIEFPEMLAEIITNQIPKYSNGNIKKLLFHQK
The target is the same in experiment [6]. Put plainly: GR-EFC Redistribution (AID 451; calls by dose curve; note: potency is the fitted concentration of half-maximal effect). The conditions noted are these: CHO-K1 GR-EFC translocation, beta-gal luminescence, 2 h. Put shortly: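 Translocation of GR-ED fusion to nuclear EA restores b-gal, read by luminescence after 1 h room-temperature detection. Engineered CHO-K1 biosensor cells, 1,000/well, exposed 2 h at 37 C to titrations up to 46 uM final.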

The target in experiment [7] is Mitogen-activated protein kinase 10 (Mus musculus) (UniProt Q61831). Put plainly: JNK3 AlphaScreen Assay (AID 530; active = well fitted curve in either direction with a large enough effect, not every such curve was filed as active;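 note: kinase came from lysate of stimulated human HepG2 cells; signal reports phosphorylation of biotinylated GST-cJun 1-79 at Ser73 with 10 µM ATP; % is set by controls: 0 for no effect and ±100 for the full control effect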). Put shortly:
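Compound titrations were preincubated 15 minutes at room temperature with substrate, antibody and pre-activated JNK3-containing HepG2 lysate. Reactions were started with 10 uM ATP and stopped with EDTA-containing bead buffer for AlphaScreen detection.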
A general note: Alpha assays give light when donor and acceptor beads are brought close together.

In experiment [8] the target is 3',5'-cyclic-AMP phosphodiesterase 4B (Homo sapiens) (UniProt Q07343). As to the kind of experiment: qHTS Assay for Inhibitors of PDE-IV (AID 607; active = well fitted activation curve with a large enough effect in the main read-out, with a control signal flat, not every such curve was filed as active; note: % of control where 0% means no effect). A digest of the protocol: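 Cell-based read-out of cAMP via a modified cyclic nucleotide-gated channel and membrane potential dye (535/590 nm) in HEK293 cells expressing PDE4 endogenously. Compounds tested up to 22.9 uM final; 100 uM RO 20-1724 reference.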
Sequence of 3',5'-cyclic-AMP phosphodiesterase 4B (Homo sapiens) (Q07343 whole entry, looked up): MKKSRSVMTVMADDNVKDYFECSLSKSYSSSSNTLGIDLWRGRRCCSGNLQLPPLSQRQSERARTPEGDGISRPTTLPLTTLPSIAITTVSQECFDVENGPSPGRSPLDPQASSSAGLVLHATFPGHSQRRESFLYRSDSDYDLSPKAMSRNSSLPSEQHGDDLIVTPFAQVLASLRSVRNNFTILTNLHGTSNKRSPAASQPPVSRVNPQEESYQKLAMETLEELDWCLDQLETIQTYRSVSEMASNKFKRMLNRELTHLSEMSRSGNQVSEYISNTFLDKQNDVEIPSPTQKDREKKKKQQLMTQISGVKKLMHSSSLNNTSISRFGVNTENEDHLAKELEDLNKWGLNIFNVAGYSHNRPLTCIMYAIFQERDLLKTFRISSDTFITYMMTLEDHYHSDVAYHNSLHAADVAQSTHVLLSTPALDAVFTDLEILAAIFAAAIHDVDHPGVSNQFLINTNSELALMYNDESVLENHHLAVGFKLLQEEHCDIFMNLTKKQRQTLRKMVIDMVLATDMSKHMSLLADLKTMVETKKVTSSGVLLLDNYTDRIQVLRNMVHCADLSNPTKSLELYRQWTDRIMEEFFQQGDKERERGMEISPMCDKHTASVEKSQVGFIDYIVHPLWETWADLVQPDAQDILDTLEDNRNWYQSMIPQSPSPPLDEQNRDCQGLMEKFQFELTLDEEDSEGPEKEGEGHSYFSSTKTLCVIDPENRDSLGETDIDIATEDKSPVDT
For orientation: qHTS replaces the single test concentration by a dilution series.

The target in experiment [9] is Guanine nucleotide-binding protein G(i) subunit alpha-1 (Homo sapiens) (UniProt P63096). As to the kind of experiment: qHTS Assay for Inhibitors of RGS12 GoLoco Motif Activity (Green Fluorophore) (AID 879).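 Note: 0% = labeled peptide with Gαi1 and full inhibition = labeled peptide alone without protein; negative values mean loss of peptide binding seen as reduced polarization.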 A digest of the protocol:
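Fluorescence polarization assay: 50 nM Gαi1 with 10 nM FITC-labeled RGS12 GoLoco peptide in 10 mM Tris pH 7.5, 150 mM NaCl, 0.1 mM GDP, 0.05% NP40, 10 min at room temperature with compound.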

Experiment [10] deals with Muscarinic acetylcholine receptor M1 (Rattus norvegicus) (UniProt P08482). As to the kind of experiment: qHTS Assay for Antagonists of Acetylcholine Muscarinic M1 Receptor: Measurement of IP-One Response (AID 944). Note: nearly all actives have a fitted effect of over 75% in size. Put shortly: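 CHO cells stably expressing rat M1, pretreated 10 min with compound, then stimulated 30 min with carbachol at EC80 (200 nM) in LiCl-containing buffer pH 7.4; IP1 accumulation read by HTRF competition (665/620 nm).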
Sequence of Muscarinic acetylcholine receptor M1 (Rattus norvegicus) (P08482 whole entry, looked up): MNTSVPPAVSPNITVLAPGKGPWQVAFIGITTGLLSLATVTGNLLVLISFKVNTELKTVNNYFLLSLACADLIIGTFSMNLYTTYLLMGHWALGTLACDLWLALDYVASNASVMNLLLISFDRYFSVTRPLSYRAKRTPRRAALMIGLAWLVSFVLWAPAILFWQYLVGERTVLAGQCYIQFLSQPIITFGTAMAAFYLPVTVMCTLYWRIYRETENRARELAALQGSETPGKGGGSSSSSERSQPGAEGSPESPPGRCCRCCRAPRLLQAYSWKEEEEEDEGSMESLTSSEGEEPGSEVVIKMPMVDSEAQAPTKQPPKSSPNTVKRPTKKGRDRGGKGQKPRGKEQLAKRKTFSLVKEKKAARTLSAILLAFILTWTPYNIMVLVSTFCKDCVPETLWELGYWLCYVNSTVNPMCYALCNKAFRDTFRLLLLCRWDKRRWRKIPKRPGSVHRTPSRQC

The target of experiment [11] is Pyruvate kinase (Leishmania mexicana) (UniProt Q27686). As to the kind of experiment: qHTS Validation Assay for Inhibitors of Leishmania Mexicana Pyruvate Kinase (AID 945).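 Note: 0% = DMSO only neutral control wells.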 A digest of the protocol:
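Eight-point qHTS titrations; enzyme 0.2 nM LmPYK (E451W mutant); substrates 0.5 mM PEP, 0.1 mM ADP; 7 mM MgCl2; 1 h room temperature; PKLight luminescence normalized to neutral control.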

Experiment [12] has as its target Pyruvate kinase PKM (Homo sapiens) (UniProt P14618). As to the kind of experiment: qHTS Assay for Activators of Human Muscle Pyruvate Kinase (AID 954; active = well fitted curve in the direction sought with a large enough effect, not every such curve was filed as active;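 note: 0% = uninhibited enzyme and -100% = no enzyme or full thiadiazolimine inhibition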). Put shortly: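 Human PKM2 activity is measured as ATP generation, detected by luciferase-coupled luminescence. The enzyme (0.1 nM) acts on 0.5 mM PEP and 0.1 mM ADP for 1 h at ambient temperature; data are normalized to uninhibited and full-inhibition wells.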

Experiment [13] deals with Alpha-galactosidase (Coffea arabica) (UniProt Q42656). Put plainly: Counterscreen for Glucocerebrosidase Inhibitors: qHTS Assay for Coffee Bean alpha-Galactosidase at pH 4.5 (AID 957).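 Note: plate controls were enzyme alone for no effect and no enzyme for full effect.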 A digest of the protocol: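 Coffee bean enzyme (2 nM) with 80 uM 4-methylumbelliferyl alpha-D-galactopyranoside in 50 mM citric acid, 0.005% Tween-20, pH 4.5, 20 min at room temperature; compounds 0.7 nM–77 uM. Stopped at pH 10, fluorescence 365/440 nm; AC50 from Hill fits.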
Sequence of Alpha-galactosidase (Coffea arabica) (Q42656 whole entry, looked up): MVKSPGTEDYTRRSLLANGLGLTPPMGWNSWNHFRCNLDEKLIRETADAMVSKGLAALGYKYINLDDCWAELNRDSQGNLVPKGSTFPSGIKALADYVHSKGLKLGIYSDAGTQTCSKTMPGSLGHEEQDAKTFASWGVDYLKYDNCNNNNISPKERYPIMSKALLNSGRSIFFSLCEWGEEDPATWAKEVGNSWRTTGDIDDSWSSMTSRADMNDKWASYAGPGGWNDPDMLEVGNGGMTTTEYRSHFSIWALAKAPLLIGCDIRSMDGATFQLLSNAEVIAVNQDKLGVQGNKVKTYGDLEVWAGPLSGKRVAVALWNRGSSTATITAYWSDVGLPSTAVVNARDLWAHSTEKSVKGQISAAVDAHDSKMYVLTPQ

For experiment [14], the target named is Alpha-galactosidase A (Homo sapiens) (UniProt P06280). As to the kind of experiment: Counterscreen for Glucocerebrosidase Inhibitors: qHTS Assay for Human alpha-Galactosidase at pH 4.5 (AID 992). Note: 0% is about no effect. Put shortly:
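Quantitative HTS: compounds tested from 0.7 nM up to 77 uM against 2 nM enzyme with 80 uM 4-MU alpha-D-galactopyranoside. The 20 min room-temperature reaction is stopped with 1M NaOH/1M glycine, pH 10.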
A general note: The purpose of a counterscreen is to sort out artefacts and off-target activity.

In experiment [15] the target is alpha-glucosidase (Oryza sativa, rice) (UniProt Q653V4). Put plainly: Counterscreen for Glucocerebrosidase Inhibitors: qHTS Assay for Rice alpha-Glucosidase at pH 5.0 (AID 997).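 Note: 0% = full activity with enzyme and -100% = basal without enzyme.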 Put shortly:
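Rice alpha-glucosidase (4 nM final) with 400 uM 4-methylumbelliferyl-alpha-D-glucopyranoside in citrate buffer pH 5.0, 20 min at room temperature, stopped at pH 10; fluorescence 365/440 nm, compounds 0.7 nM–77 uM, AC50 from Hill fits.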

For experiment [16], the target named is Alpha-galactosidase (Coffea arabica) (UniProt Q42656). Put plainly: Counterscreen for Glucocerebrosidase Inhibitors: qHTS Assay for Coffee Bean alpha-Galactosidase at pH 5.9 (AID 998).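 Note: plate controls were uninhibited enzyme for no effect and no-enzyme basal signal for full effect.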 A digest of the protocol:
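Compounds were titrated from 0.7 nM to 77 uM against green coffee bean alpha-galactosidase (2 nM) using 80 uM fluorogenic 4-methylumbelliferyl substrate. After 20 min at room temperature, reactions were stopped at pH 10 and read by fluorescence.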

The nature of experiment [17]: qHTS Assay for Identification of Small Molecule Agonists for Thrombopoietin (TPO) Signaling Pathway (AID 917). Note: % is set by controls: 0 for no effect and ±100 for the full control effect. A digest of the protocol: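 Luminescence from a Glycoprotein IIb promoter–driven luciferase reporter served as read-out in murine Ba/F3 cells carrying the human TPO receptor. Cells, deprived of IL-3 overnight, received compounds with 26 pM TPO and were incubated 24 hrs at 37 C.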

In experiment [18] the target is Cytochrome P450 2C19 (Homo sapiens) (UniProt P33261). Put plainly: qHTS Assay for Inhibitors and Substrates of Cytochrome P450 2C19 (AID 899). Note: nearly all actives have a fitted effect of over 60% in size. Note: potency is the fitted concentration of half-maximal effect. Put shortly:
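Luminescence readout of luciferin formed from 10uM Luciferin-H EGE (KM level) by 5 nM CYP2C19 in 50mM KPO4. 60 min NADPH-driven reaction at 37C after 10 min compound preincubation; data scaled to 57uM ketoconazole inhibition.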

Experiment [19] deals with Cytochrome P450 3A4 (Homo sapiens) (UniProt P08684). As to the kind of experiment: qHTS Assay for Activators of Cytochrome P450 3A4 (AID 885). Note: nearly all actives have a fitted effect of over 65% in size. Put shortly:
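Signal was normalized against complete inhibition by 57 uM ketoconazole. The reaction used 20nM CYP3A4 with 25uM Luciferin-PPXE, 10-min compound preincubation and a 60-min NADPH-supported step at RT.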

Sequence of Alpha-galactosidase A (Homo sapiens) (P06280 whole entry, looked up): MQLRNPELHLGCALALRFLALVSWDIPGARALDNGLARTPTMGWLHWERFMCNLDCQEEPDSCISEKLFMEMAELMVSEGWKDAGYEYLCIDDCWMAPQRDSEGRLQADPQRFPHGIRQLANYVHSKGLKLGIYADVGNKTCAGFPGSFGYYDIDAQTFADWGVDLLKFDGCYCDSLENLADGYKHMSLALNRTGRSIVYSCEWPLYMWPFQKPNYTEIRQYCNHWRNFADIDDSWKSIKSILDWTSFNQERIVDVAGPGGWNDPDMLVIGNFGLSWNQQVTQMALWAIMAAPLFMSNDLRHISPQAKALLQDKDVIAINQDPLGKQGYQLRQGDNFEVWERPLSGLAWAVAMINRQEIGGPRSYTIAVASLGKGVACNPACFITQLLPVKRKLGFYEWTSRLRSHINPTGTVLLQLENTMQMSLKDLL
Sequence of Cytochrome P450 1A2 (Homo sapiens) (P05177 whole entry, looked up): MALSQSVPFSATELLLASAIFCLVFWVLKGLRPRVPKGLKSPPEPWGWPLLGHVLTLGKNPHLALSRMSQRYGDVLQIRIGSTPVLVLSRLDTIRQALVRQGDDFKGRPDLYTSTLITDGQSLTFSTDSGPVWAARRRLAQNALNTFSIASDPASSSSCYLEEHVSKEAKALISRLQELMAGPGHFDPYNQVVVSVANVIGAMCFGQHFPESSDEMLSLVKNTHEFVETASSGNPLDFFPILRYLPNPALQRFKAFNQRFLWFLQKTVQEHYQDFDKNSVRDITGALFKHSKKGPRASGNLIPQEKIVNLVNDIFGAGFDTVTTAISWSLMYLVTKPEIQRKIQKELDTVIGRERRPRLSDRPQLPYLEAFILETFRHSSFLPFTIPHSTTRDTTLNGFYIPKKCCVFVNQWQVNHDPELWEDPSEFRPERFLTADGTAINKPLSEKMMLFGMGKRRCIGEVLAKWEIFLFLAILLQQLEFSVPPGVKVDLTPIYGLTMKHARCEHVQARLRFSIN
Sequence of Pyruvate kinase (Leishmania mexicana) (Q27686 2-499 E452W): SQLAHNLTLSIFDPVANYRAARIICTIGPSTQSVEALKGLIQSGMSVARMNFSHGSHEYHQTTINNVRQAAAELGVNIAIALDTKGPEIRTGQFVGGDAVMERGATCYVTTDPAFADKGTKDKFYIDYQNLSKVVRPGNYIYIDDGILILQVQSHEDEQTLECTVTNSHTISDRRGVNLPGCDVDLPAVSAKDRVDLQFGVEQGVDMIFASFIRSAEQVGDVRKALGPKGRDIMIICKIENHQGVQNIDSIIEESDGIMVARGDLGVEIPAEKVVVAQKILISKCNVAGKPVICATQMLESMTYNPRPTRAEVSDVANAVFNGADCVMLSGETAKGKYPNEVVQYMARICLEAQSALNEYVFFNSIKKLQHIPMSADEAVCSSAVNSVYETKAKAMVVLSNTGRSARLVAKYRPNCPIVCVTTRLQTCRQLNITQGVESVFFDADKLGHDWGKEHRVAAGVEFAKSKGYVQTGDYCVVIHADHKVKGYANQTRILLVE
Sequence of Guanine nucleotide-binding protein G(i) subunit alpha-1 (Homo sapiens) (P63096 whole entry, looked up): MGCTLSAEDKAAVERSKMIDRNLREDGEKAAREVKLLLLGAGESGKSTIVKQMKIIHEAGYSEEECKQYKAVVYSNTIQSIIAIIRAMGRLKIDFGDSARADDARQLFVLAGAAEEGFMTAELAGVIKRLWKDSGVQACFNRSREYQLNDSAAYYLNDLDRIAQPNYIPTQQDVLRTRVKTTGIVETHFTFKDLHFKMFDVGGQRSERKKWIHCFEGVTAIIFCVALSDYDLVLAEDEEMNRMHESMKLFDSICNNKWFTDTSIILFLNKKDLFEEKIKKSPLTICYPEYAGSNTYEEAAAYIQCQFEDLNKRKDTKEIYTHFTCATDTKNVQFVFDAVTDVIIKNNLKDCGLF
Sequence of Pyruvate kinase PKM (Homo sapiens) (P14618 whole entry, looked up): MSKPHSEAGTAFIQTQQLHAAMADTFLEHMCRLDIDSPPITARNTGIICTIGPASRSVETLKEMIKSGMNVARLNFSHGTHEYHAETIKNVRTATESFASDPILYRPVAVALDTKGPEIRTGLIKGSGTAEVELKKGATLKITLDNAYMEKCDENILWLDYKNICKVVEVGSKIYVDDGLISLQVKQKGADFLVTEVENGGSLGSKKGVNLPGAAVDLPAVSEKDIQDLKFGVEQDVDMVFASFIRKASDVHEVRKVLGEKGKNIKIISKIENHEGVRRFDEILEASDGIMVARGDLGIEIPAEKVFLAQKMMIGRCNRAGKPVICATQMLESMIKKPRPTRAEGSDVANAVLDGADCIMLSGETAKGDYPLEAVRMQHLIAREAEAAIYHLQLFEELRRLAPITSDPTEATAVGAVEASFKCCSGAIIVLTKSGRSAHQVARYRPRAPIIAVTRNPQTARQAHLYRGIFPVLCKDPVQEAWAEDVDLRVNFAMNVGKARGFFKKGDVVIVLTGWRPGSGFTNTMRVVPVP

On to `C[C@@]12CC[C@H]3[C@@H](CCC4=C(O)C(=O)CC[C@]43C)[C@H]1CCC2=O`, for which the activity change, negative = inhibition was 4.24% [at 38 µM] in experiment [1] and -1.14% [at 38 µM] in [3]. For the same compound, the Potency result in experiment [2], in experiment [7] and in [10] was “inactive” in each case. Besides, in experiment [4], the activity, negative = inhibition was 14.9% [at 38 µM]. Further, the Potency in experiment [5] and in experiment [6] was > 46 µM in each case. The outcome in experiment [8], in [9], in experiment [11], in experiment [12], in [13] and in [14] was inactive. For the same compound, the result in [15] and in [16] was inactive.

Take `CC(=O)OC1=CC2=CC[C@H]3[C@H]4CCC(=O)[C@@]4(C)CC(=O)[C@]3(S)[C@]2(C)CC1`: the activity change, negative = inhibition in experiment [1] was -0.915%; in experiment [2] it was -9.4% [at 2.29 µM]; in experiment [3], 2.48%; in [7] it was -3.16% [at 11.4 µM]. For the same compound, the activity, negative = inhibition in experiment [4] is -7.63%. Moreover, the Potency is > 46 µM in experiment [5] and > 9.22 µM in experiment [6]. Moreover, in experiment [8], the call was inactive.

Take `C#CCN[C@@H](C)Cc1ccccc1`: the activity change, negative = inhibition in experiment [1] is 1.81% [at 38 µM]; in experiment [3] it was 0.0477% [at 38 µM]. The Potency in experiment [2] is 15.8 µM (active); in experiment [5] it was > 46 µM; in experiment [6] it was > 46 µM. Besides, the activity, negative = inhibition in experiment [4] is -23.9% [at 38 µM]. The call in [8], in [9], in [17], in [11], in experiment [12] and in experiment [13] was inactive. For the same compound, the call in experiment [14], in experiment [15] and in [16] was inactive. Besides, the Potency entry in experiment [10] was “inactive”.

For the compound `O=C(O)Cc1ccc([N+](=O)[O-])cc1[N+](=O)[O-]`, the activity change, negative = inhibition in experiment [1] was -0.903%; in [3], -1.68%. The figures for the Potency in experiment [2], in [5] and in experiment [6] were 3.98 µM (active), > 46 µM and > 9.22 µM, respectively. The activity, negative = inhibition in [4] was 5.17%. Also, the compound was called inactive in experiment [8].

Regarding `CCNC(=O)[C@@H]1O[C@@H](n2cnc3c(N)ncnc32)[C@@H](O)[C@H]1O`, the activity change, negative = inhibition in experiment [1] is -6.61% [at 38 µM]; in [3] it was -9.11% [at 38 µM]. For the same compound, the Potency result in experiment [2], in [7], in [18] and in [10] was “inactive” each time. Also, in [4], the activity, negative = inhibition was 24.4% [at 38 µM]. Also, the Potency in experiment [5] and in experiment [6] was > 46 µM in each case. In addition, the compound was called inactive in experiment [9], in experiment [17], in experiment [11], in [12], in [13] and in experiment [14]. The result in experiment [15] and in experiment [16] was inactive.

For `NC(=O)c1ccc(C(=O)Nc2ccc([As](=O)(O)O)cc2)cc1`, the activity change, negative = inhibition was -1.92% in experiment [1], -13.8% [at 2.29 µM] in [2] and 26.9% in [3]. Also, in [4], the activity, negative = inhibition is 5.04%. Moreover, the Potency in experiment [5] is > 46 µM; in experiment [6], > 9.22 µM. In experiment [8], the result was inactive.

For the compound `C[C@H](Br)CN(C[C@H](C)Br)c1ccc2c(c1)Cc1ccccc1-2`, the activity change, negative = inhibition in experiment [1] is -9.29%; in [3], 8.25%; in experiment [7], -8.45% [at 11.4 µM]. Also, the Potency is 3.16 µM (active) in experiment [2], > 46 µM in [5], > 9.22 µM in experiment [6] and 2.51 µM (active) in experiment [18]. The activity, negative = inhibition in experiment [4] is -7.03%. In experiment [8], the result was inactive. Further, the activity change, positive = activation in experiment [19] was -34.7% [at 11.4 µM].

For the origin of these results see PubChem BioAssay (NCATS).
